Consider nine compounds from PubChem BioAssay (Tox21).

A number with no mark means an inactive call. Records with an inconclusive call do not appear. Activity calls are given as the source filed them. Unless noted, the call rests on the fitted dose curve; in most records, active means well fitted curve in the direction sought with a large enough effect in the repeat runs; inconclusive means weak or mixed curves; inactive means no such curve, though single readings can be large; an effect the other way counts as inactive or inconclusive.

Assay [1] is described as follows: Human pregnane X receptor (PXR) small molecule agonists, qHTS cell viability counter screen (AID 1346977). Further: nearly all actives have a fitted effect of over 50% in size. The method in brief:
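PXR-Luc HepG2 cells in medium with 5% charcoal-stripped FBS were pre-incubated 5hr, then exposed to compounds for 24hr at 37C. Viability was read in the same wells by CellTiter-Fluor fluorescence, reagent added after 23hr with a 1hr incubation.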
A general note: Quantitative high-throughput screening tests each substance at several concentrations.

The nature of assay [2]: Caspase-3/7 induction in HepG2 cells by small molecules, qHTS assay (AID 1346978). Further: nearly all actives have a fitted effect of over 15% in size. An outline of the steps:
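Caspase-3/7 induction was measured by Caspase-Glo 3/7 luminescence (30 min, room temperature) after a 17 hr compound exposure of wild-type HepG2 cells seeded at 2,000 per well and pre-incubated 5 hr.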

Assay [3] in a line: Caspase-3/7 induction in CHO-K1 cells by small molecules, qHTS cell viability counter screen (AID 1346979). Further: nearly all actives have a fitted effect of over 35% in size. Further: potency means the concentration at half of the fitted maximal effect. The method in brief:
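Wild-type CHO-K1 cells were seeded at 1,500 per well, rested 5hr at 37 C, then exposed to compounds in DMSO. After 16hr, CellTiter-Fluor reagent was added and fluorescence read 1hr later as the viability measure.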

Assay [4] can be described thus: Caspase-3/7 induction in CHO-K1 cells by small molecules, qHTS assay (AID 1346980). Further: nearly all actives have a fitted effect of over 15% in size. An outline of the steps:
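Luminescent Caspase-Glo 3/7 read (30min, room temperature) quantified apoptosis induction. Cells were wild-type CHO-K1, treated with compound for 17hr at 37 C and 5% CO2.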

A short description of assay [5]: Caspase-3/7 induction in HepG2 cells by small molecules, qHTS cell viability counter screen (AID 1346981). Further: nearly all actives have a fitted effect of over 30% in size. Further: potency means the concentration at half of the fitted maximal effect. The method in brief:
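The parent HepG2 line is plated at 2,000 cells per well and rested 5 hr before compound pinning from DMSO stocks. Following a 16-hr treatment at 37 C, a fluorogenic live-cell substrate (CellTiter-Fluor) reports viability after 1 hr.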

Assay [6] concerns the target Nuclear receptor subfamily 1 group I member 2 (Homo sapiens) (UniProt O75469). Nature of the assay: Human pregnane X receptor (PXR) small molecule agonists, qHTS assay (AID 1346982). Further: nearly all actives have a fitted effect of over 35% in size. The method in brief:
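After plating in 5% charcoal-stripped FBS and a 5 hr rest, PXR-Luc HepG2 cells received compounds in DMSO. Following 24 hr at 37 C, ONE-Glo was added and light output read.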

The target of assay [7] is Cytochrome P450 2D6 (Homo sapiens) (UniProt P10635). Kind of assay: Cytochrome P450 Family 2 Subfamily D Member 6 (CYP2D6) small molecule antagonists: luciferase reporter qHTS assay (AID 1671196). Further: nearly all actives have a fitted effect of over 50% in size. Further: potency means the concentration at half of the fitted maximal effect. An outline of the steps: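 Quantitative HTS of Tox21 chemicals against CYP2D6 using a luminescent proluciferin substrate. After NADPH addition, 1 h room-temperature reaction; luminescence recorded 20 min post detection reagent.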
Cytochrome P450 2D6 (Homo sapiens), sequence (P10635 whole entry, looked up): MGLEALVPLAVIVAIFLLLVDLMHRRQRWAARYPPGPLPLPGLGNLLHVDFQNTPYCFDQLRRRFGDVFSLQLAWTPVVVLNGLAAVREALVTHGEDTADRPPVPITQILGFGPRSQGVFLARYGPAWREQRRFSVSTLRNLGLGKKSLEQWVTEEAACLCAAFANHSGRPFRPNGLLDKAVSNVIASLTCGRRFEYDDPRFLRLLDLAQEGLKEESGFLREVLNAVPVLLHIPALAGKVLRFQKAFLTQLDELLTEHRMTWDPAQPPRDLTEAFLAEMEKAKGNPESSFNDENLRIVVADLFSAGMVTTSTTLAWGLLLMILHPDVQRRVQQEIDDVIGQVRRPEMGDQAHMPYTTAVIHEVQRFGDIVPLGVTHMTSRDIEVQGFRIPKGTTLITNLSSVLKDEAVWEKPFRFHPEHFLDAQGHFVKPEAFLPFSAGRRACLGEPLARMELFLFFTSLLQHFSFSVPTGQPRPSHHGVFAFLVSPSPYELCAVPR

The target in assay [8] is Cytochrome P450 2C19 (Homo sapiens) (UniProt P33261). Kind of assay: Cytochrome P450 Family 2 Subfamily C Member 19 (CYP2C19) small molecule antagonists: luciferase reporter qHTS assay (AID 1671197). Further: nearly all actives have a fitted effect of over 65% in size. Further: potency means the concentration at half of the fitted maximal effect. The method in brief:
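Light output is proportional to CYP2C19 activity: proluciferin substrate is converted to luciferin, then detected by a luciferin detection reagent that also stops the 1 h, 37C NADPH-driven reaction. Ketoconazole serves as positive control.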
On the technique in general: In a reporter assay the amount or activity of a reporter protein is the signal.

The target of assay [9] is Thyrotropin-releasing hormone receptor (Homo sapiens) (UniProt P34981). Nature of the assay: qHTS assay to identify small molecule agonists of the thyrotropin-releasing hormone receptor (TRHR) signaling pathway (AID 1346891; calls by dose curve; further: series mostly up to about 58 µM). An outline of the steps:
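TRHR-expressing HEK293 cells were plated 18 h at 37 °C/5% CO2, loaded with calcium dye 2 h at 37 °C, then given compound in DMSO; fluorescence was read kinetically for 3 min at 1 s intervals.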

Assay [10] concerns the target Cytochrome P450 2C9 (Homo sapiens) (UniProt P11712). Nature of the assay: Cytochrome P450 Family 2 Subfamily C Member 9 (CYP2C9) small molecule antagonists: luciferase reporter qHTS assay (AID 1671198). Further: nearly all actives have a fitted effect of over 50% in size. Further: potency means the concentration at half of the fitted maximal effect. The method in brief: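 Enzyme-substrate mix preincubated with compound 10 min at room temperature; reaction started with NADPH regeneration solution, 1 h 37C. Luminescent luciferin product read after 20 min detection reagent.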

The target in assay [11] is Cytochrome P450 1A2 (Homo sapiens) (UniProt P05177). Nature of the assay: Cytochrome P450 Family 1 Subfamily A Member 2 (CYP1A2) small molecule antagonists: luciferase reporter qHTS assay (AID 1671199). Further: nearly all actives have a fitted effect of over 50% in size. Further: potency means the concentration at half of the fitted maximal effect. An outline of the steps: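 Quantitative high-throughput format using the P450-Glo CYP1A2 system. Reaction initiated by NADPH regeneration solution, 1 h at room temperature, then stopped with detection reagent; luminescence measured 20 min later.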
Cytochrome P450 1A2 (Homo sapiens), sequence (P05177 whole entry, looked up): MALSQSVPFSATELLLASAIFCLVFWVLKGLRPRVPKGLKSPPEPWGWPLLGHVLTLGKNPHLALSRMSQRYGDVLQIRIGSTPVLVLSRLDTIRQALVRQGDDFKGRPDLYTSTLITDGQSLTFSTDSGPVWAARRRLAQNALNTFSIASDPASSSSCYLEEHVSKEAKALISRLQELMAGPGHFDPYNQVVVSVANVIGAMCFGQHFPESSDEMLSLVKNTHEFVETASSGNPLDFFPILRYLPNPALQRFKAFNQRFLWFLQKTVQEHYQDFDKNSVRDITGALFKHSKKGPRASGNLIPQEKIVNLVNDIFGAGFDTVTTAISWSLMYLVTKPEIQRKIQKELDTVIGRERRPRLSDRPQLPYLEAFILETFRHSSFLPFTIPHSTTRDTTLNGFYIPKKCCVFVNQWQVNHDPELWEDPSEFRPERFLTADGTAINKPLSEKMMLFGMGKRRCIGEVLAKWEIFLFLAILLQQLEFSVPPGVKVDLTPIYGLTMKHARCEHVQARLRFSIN

The target of assay [12] is Voltage-gated inwardly rectifying potassium channel KCNH2 (Homo sapiens) (UniProt Q12809). Nature of the assay: Human Ether-a-go-go-Related Gene (hERG) channel small molecule antagonists: fluorescence cell-based qHTS assay (AID 1671200). The method in brief:
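U2OS cells expressing the channel were plated at 1000 cells/well, incubated overnight at 37 C, then loaded with FluxOR II thallium-sensitive dye for 1 h at room temperature in the dark, with a further 10 min at room temperature before stimulation.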

For assay [13], the target named is Cytochrome P450 3A4 (Homo sapiens) (UniProt P08684). Kind of assay: Cytochrome P450 Family 3 Subfamily A Member 4 (CYP3A4) small molecule antagonists: luciferase reporter qHTS assay (AID 1671201). Further: nearly all actives have a fitted effect of over 50% in size. Further: potency means the concentration at half of the fitted maximal effect. The method in brief:
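P450-Glo CYP3A4 system with proluciferin substrate; compounds preincubated 10 min RT with enzyme-substrate mix, then NADPH regeneration added for 1 h RT. Detection reagent 20 min, luminescence read as relative luminescence units.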

For assay [14], the target named is Nuclear receptor subfamily 1 group I member 2 (Rattus norvegicus) (UniProt Q9R1A7). Nature of the assay: Rat pregnane X receptor (rPXR) activation by small molecules, qHTS assay (AID 1346983). Further: nearly all actives have a fitted effect of over 20% in size. Particulars: rPXR luciferase reporter cells, One-Glo luminescence, 24 h; max activation: hits give high values. An outline of the steps: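 Luminescent readout (One-Glo luciferase, 30 min room temperature) followed 24 hr compound treatment at 37 C of rPXR cells plated 2,000 per well and preincubated 5hr; qHTS format with compounds delivered in DMSO.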
Nuclear receptor subfamily 1 group I member 2 (Rattus norvegicus), sequence (Q9R1A7 whole entry, looked up): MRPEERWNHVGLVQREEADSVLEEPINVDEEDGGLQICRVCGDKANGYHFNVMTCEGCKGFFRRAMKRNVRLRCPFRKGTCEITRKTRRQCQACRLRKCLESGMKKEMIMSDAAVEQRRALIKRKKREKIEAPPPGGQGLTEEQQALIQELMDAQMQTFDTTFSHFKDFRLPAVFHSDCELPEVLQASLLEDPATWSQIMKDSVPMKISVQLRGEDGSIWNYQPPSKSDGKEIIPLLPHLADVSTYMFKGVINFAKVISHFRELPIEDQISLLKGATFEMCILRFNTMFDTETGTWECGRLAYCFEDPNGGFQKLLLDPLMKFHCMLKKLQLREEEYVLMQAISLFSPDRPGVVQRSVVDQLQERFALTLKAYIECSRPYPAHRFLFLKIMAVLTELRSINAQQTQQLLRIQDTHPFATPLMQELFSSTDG

Assay [15] addresses Nuclear receptor subfamily 1 group I member 2 (Homo sapiens) (UniProt O75469). Kind of assay: CYP3A4 induction through human pregnane X receptor (PXR) by small molecules, qHTS assay (AID 1346984). Further: nearly all actives have a fitted effect of over 40% in size. The method in brief: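 Human PXR activation is tracked via CYP3A4 promoter-luciferase in DPX-2 (HepG2) cells. Compounds treat cells for 24hr at 37C, and luminescence is read after One-Glo.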

The target is the same in assay [16]. Kind of assay: Human pregnane X receptor (PXR) activation by small molecules, qHTS assay (AID 1346985). Further: nearly all actives have a fitted effect of over 40% in size. An outline of the steps:
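DPX-2 cells (HepG2 co-transfected with a PXR response element and a CYP3A4-promoter luciferase construct) were seeded at 2,000 per well, rested 5 hr at 37C, then exposed to DMSO-dissolved compounds for 24 hr. Activation was read as luciferase luminescence.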
On the % scale 0 is the no-effect control and ±100 the full control effect.

Cytochrome P450 2C9 (Homo sapiens), sequence (P11712 whole entry, looked up): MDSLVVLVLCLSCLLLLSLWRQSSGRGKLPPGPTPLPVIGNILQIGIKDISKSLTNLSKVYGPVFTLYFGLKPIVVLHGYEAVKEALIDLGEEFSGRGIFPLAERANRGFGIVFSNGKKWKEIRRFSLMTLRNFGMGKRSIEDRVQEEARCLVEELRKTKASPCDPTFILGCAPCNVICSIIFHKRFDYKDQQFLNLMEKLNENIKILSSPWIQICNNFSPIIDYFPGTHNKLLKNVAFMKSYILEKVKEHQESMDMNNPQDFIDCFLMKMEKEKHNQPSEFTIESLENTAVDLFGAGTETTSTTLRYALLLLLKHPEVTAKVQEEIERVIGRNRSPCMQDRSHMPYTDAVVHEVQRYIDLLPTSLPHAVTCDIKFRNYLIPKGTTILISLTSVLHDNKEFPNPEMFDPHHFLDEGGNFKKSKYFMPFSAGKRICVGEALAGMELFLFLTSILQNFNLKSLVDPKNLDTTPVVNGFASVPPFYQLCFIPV
Cytochrome P450 3A4 (Homo sapiens), sequence (P08684 whole entry, looked up): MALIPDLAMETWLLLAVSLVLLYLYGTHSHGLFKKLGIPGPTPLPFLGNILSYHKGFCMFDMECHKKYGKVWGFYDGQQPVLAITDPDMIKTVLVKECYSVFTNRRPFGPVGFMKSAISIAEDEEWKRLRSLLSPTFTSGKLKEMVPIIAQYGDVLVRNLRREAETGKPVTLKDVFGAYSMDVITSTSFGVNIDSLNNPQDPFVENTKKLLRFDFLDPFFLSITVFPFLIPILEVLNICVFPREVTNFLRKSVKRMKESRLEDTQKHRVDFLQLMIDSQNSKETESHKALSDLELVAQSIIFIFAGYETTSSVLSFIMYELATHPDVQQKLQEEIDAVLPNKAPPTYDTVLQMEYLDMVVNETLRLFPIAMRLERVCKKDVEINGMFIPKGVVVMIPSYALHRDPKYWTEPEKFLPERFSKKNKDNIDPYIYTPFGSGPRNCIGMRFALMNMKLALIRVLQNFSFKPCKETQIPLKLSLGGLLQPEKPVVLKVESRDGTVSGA
Cytochrome P450 2C19 (Homo sapiens), sequence (P33261 whole entry, looked up): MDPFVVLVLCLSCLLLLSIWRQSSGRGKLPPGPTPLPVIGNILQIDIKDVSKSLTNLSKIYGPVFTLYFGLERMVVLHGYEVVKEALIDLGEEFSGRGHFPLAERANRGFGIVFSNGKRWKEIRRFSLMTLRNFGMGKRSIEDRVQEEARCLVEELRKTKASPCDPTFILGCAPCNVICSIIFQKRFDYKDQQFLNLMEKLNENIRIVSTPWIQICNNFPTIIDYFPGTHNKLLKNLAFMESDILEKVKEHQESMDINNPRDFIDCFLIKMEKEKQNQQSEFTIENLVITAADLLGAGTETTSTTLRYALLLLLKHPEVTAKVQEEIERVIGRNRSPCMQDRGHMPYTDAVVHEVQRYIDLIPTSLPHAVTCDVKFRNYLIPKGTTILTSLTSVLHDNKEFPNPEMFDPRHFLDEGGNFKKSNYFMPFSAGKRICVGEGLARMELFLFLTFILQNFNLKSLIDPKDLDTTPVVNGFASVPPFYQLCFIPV
Voltage-gated inwardly rectifying potassium channel KCNH2 (Homo sapiens), sequence (Q12809 whole entry, looked up): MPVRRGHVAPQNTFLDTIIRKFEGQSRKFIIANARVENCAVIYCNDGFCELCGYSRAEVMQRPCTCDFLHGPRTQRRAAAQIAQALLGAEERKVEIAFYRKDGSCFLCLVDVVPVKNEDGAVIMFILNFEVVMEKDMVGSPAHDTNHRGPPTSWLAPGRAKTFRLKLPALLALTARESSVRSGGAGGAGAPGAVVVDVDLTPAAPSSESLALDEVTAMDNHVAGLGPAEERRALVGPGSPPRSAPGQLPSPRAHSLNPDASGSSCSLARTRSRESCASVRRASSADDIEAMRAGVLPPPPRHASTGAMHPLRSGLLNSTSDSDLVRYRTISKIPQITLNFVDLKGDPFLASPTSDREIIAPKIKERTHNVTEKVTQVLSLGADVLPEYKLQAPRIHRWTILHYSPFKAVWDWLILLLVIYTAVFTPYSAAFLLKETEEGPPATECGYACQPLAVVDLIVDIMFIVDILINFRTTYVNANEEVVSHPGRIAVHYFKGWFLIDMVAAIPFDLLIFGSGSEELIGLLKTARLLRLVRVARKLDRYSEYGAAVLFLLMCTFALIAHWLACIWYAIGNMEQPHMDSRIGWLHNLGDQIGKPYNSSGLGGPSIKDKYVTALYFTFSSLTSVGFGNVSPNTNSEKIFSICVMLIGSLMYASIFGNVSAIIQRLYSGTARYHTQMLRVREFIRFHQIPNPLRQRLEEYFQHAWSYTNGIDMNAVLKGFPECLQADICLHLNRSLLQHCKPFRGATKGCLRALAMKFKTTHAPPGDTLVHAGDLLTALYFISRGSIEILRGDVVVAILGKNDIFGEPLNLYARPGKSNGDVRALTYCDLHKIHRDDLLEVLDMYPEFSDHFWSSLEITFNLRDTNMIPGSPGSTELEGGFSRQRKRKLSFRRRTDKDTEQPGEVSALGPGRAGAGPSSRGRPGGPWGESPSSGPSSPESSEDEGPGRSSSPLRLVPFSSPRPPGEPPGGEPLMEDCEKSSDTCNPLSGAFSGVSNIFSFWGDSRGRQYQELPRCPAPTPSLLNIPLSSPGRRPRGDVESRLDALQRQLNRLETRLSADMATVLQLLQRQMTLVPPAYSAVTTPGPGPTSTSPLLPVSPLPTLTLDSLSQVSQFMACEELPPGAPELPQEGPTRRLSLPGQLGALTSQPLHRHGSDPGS
Thyrotropin-releasing hormone receptor (Homo sapiens), sequence (P34981 whole entry, looked up): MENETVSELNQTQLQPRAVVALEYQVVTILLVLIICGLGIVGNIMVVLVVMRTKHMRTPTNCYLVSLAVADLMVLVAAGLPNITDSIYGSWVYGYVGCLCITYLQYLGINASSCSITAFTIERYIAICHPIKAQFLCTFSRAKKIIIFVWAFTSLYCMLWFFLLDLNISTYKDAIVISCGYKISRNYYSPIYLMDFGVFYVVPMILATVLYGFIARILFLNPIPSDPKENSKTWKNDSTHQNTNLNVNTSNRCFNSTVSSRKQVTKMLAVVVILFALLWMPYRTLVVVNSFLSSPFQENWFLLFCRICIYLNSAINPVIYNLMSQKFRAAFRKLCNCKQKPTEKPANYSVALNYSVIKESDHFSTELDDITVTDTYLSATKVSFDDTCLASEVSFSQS
Nuclear receptor subfamily 1 group I member 2 (Homo sapiens), sequence (O75469 whole entry, looked up): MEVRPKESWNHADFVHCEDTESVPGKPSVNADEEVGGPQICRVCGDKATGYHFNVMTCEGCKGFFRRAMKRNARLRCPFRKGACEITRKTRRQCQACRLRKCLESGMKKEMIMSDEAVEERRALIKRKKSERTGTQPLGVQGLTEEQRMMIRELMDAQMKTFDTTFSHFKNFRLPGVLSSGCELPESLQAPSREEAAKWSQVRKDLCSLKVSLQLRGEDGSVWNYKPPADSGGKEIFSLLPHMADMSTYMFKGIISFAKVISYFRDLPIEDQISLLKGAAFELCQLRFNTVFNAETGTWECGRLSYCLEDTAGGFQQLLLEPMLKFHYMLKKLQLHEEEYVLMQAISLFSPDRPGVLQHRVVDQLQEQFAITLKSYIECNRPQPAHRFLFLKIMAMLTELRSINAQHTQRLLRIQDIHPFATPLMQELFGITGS

Take `CCO[Si](C)(CCCOCC1CO1)OCC` (stereo unspecified): the Potency entry in assay [1], in assay [2], in [3], in [5], in assay [6] and in assay [7] was “inactive” in each case. In addition, the Potency result in [8] was “inactive”. In assay [4], the compound was classed as inactive.
Turning to `Cc1ccc2c(c1)CCCN2`, the outcome in [9] and in assay [4] was inactive. Besides, the Potency entry in [2], in [5], in assay [12] and in [13] was “inactive” in each case. In addition, the Potency in assay [7] was 28.3 µM (active); in assay [8] it was 39.9 µM (active); in assay [10], 39.9 µM (active); in assay [11], 3.17 µM (active).
Consider `C=CC(=O)O`, for which the Potency entry in assay [1], in [2], in assay [3], in assay [5], in [6] and in assay [15] was “inactive” each time. For the same compound, the Potency entry in assay [16], in assay [7], in assay [11], in assay [12] and in assay [13] was “inactive” in each case. Besides, the call in assay [4] was inactive. In assay [14], the max activation is -1.96%.
For the compound `CC/C=C\C/C=C\C/C=C\CCCCCCCC(=O)OCC`, in assay [9], the result was inactive. The Potency entry in assay [1], in assay [2] and in [5] was “inactive” in each case. Further, the figures for the Potency in assay [8], in assay [10] and in assay [13] were 64.8 µM (active), 40.9 µM (active) and 72.7 µM (active), respectively.
Turning to `CC[C@@H](CO)NCCN[C@@H](CC)CO`, the Potency entry in assay [1], in assay [2], in assay [3], in assay [5], in assay [6] and in [15] was “inactive” throughout. For the same compound, the Potency entry in assay [16], in [7], in assay [8], in assay [10], in assay [11] and in [12] was “inactive” each time. In addition, in assay [13], the Potency entry is “inactive”. Further, the call in assay [4] was inactive. Moreover, the max activation in assay [14] was 2.2%.
For the compound `COC(OC)OC`, the Potency entry in [1], in assay [2], in assay [3], in assay [5], in assay [6] and in assay [7] was “inactive” each time. Besides, the Potency result in assay [8], in assay [10], in [11], in assay [12] and in [13] was “inactive” throughout. For the same compound, the compound was called inactive in assay [4].
On to `CCC(CO)(CO)[N+](=O)[O-]`, for which the Potency entry in assay [1], in assay [2], in assay [3], in [5], in assay [6] and in assay [7] was “inactive” each time. Besides, the Potency result in assay [8], in assay [10], in assay [11], in assay [12] and in [13] was “inactive” throughout. For the same compound, the result in assay [4] was inactive.
As to `O=C(O)c1cc(Cl)cc(Cl)c1O`, the compound was called inactive in [9] and in assay [4]. Moreover, the Potency result in [2], in [3], in assay [5], in [6], in assay [7] and in [8] was “inactive” in each case. Further, the Potency result in assay [12] and in [13] was “inactive” throughout. In addition, the Potency in assay [10] was 28.3 µM (active).
Take `CCN(CC)C(=O)/C(C#N)=C/c1cc(O)c(O)c([N+](=O)[O-])c1`: the compound was classed as inactive in assay [9] and in assay [4]. The Potency entry in assay [2], in assay [15], in assay [16], in assay [7], in [8] and in assay [11] was “inactive” throughout. For the same compound, the Potency entry in assay [12] is “inactive”. For the same compound, the Potency in [3] was 26.6 µM (active); in assay [5] it was 29.8 µM (active); in [10], 0.195 µM (active). In addition, the max activation in [14] was -6.1%.
